The labels stand for the following.
B1: Caulobacter ParB omega fusion; a variant is named by its letters at X, in order, B8GW30 (parent)
chain: MESVVVGEPGMSEGRRGLGRGLSALLGEVDAAPAQAPGEQLGGSREAPIEILQRNPDQPRRTFREEDLEDLSNSIREKGVLQPILVRPSPDTAGEYQIVAGERAWRAAQRAGLKTVPIMVRELDDLAVLEIGIIENVQRADLNVLEEALSYKVLMEKFERTQENIAQTIGKSXSHVANXMRLLXLPDEVQSYLVSGELTAXHARAIAAAADPVALAKQIIEGGLSVRETEALARKAPNLSAGKSKGGRPPRVKDTDTQALESDLSSVLGLDVSIDHRGSTGTLTITYATLEQLDDLCNRLTRGI

The full ranking holds about 81,000 sequences; the median of “one-hybrid fitness for binding NBS DNA” is about -0.1, and the highest 2% start at about 0.36. The sample holds the highest values, similar sequences and a random draw of the others, so the mix is not that of the screen.

The values below come from a collection of fitness landscapes (doi:10.1016/j.celrep.2020.107928).

The variants in the test derive from B1. As to the kind of experiment: one-hybrid fitness for binding NBS DNA (the Noc-binding site; scaled: cognate 1, non-cognate 0); higher = stronger binding. The conditions noted are these: with NBS DNA site. The method in brief: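 Selection: bacterial one-hybrid in E. coli USO, HIS3 reporter with the site 19 bp from the promoter, 48 hours at 37°C on M9-minus-histidine plus 0.1 mM IPTG and 5 mM 3-AT. Libraries were Caulobacter ParB with four randomised specificity codons, sequenced on Illumina before and after selection. Fitness is the rescaled log change in variant-to-wild-type read ratio, anchored to the cognate and non-cognate sites.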
As for QSRW, the “one-hybrid fitness for binding NBS DNA” value came out at 0.254. The same measure for QPRW: at most 0.2; for QRYW: 0.203; for QRRW: 0.384. The same measure for PRYW: at most 0.2; for QTYW: at most 0.2. As for QTRW, the “one-hybrid fitness for binding NBS DNA” value turned out to be 0.417. The same measure for PRVW: at most 0.2. Turning to PRKW, the “one-hybrid fitness for binding NBS DNA” value was 0.446. The same measure for QTDW: at most 0.2. The same measure for QCRW: 0.371; for QRDW: at most 0.2; for NMRT: at most 0.2. The same measure for KSRN: at most 0.2; for MPIT: at most 0.2.

For the variant SLCY, the “one-hybrid fitness for binding NBS DNA” value is at most 0.2.

On to ADNG, for which the “one-hybrid fitness for binding NBS DNA” value was at most 0.2.

Consider FLPR, for which the “one-hybrid fitness for binding NBS DNA” value is at most 0.2. For the variant QRVW, the “one-hybrid fitness for binding NBS DNA” value was at most 0.2. The same measure for QTKW: 0.439; for QTVW: at most 0.2. Turning to QRKW, the “one-hybrid fitness for binding NBS DNA” value is 0.411. The same measure for QSKW: 0.279. For QCKW the value was 0.324. The same measure for NCCT: at most 0.2; for PANC: at most 0.2; for PYWD: at most 0.2. With QGMV, the “one-hybrid fitness for binding NBS DNA” value was at most 0.2. For TIMA the value was at most 0.2; for FGDS, at most 0.2. The same measure for LKMV: at most 0.2. The same measure for RGYR: at most 0.2; for RMKR: 0.738.

For RAKR, the “one-hybrid fitness for binding NBS DNA” value turned out to be 0.668. The same measure for RMVR: 0.314. For RIKD the value was at most 0.2. Regarding RIVR, the “one-hybrid fitness for binding NBS DNA” value stood at 0.28.

Consider RAVR, for which the “one-hybrid fitness for binding NBS DNA” value amounted to 0.277. The same measure for RMKY: 0.311; for RGKR: 0.38. Consider RAKP, for which the “one-hybrid fitness for binding NBS DNA” value is at most 0.2. For RIKR the value was 0.675; for RGVR, at most 0.2. As for IRVQ, the “one-hybrid fitness for binding NBS DNA” value is 0.203.

For VYLC, the “one-hybrid fitness for binding NBS DNA” value is at most 0.2.

Regarding TESV, the “one-hybrid fitness for binding NBS DNA” value was at most 0.2. For QVNP the value was at most 0.2. The same measure for GTKF: at most 0.2; for LEMR: at most 0.2; for RFPS: at most 0.2. Consider QVIH, for which the “one-hybrid fitness for binding NBS DNA” value was at most 0.2. Turning to GACL, the “one-hybrid fitness for binding NBS DNA” value was at most 0.2. The same measure for NFKR: at most 0.2; for RSVR: 0.293. For the variant RWYM, the “one-hybrid fitness for binding NBS DNA” value was at most 0.2.

Take RLVR: the “one-hybrid fitness for binding NBS DNA” value stood at 0.257. The same measure for RWVM: 0.413; for RFVR: at most 0.2; for RWKM: at most 0.2. As for RLKR, the “one-hybrid fitness for binding NBS DNA” value was 0.686. For RFKR the value was 0.522; for RLKH, 0.35; for RSKN, at most 0.2. Turning to RSKR, the “one-hybrid fitness for binding NBS DNA” value worked out at 0.682. The same measure for YFYC: at most 0.2; for QASC: at most 0.2; for LDYW: at most 0.2. Consider GGII, for which the “one-hybrid fitness for binding NBS DNA” value was at most 0.2.

Regarding RWKR, the “one-hybrid fitness for binding NBS DNA” value amounted to 0.372. The same measure for RDKR: at most 0.2; for RHKH: 0.326. The same measure for RHVR: 0.248; for RHKR: 0.701; for RPKR: at most 0.2.

Take RCKR: the “one-hybrid fitness for binding NBS DNA” value came to 0.76. In the case of RWKP, the “one-hybrid fitness for binding NBS DNA” value was at most 0.2.

Consider RWVR, for which the “one-hybrid fitness for binding NBS DNA” value amounted to 0.259. The same measure for FTQR: at most 0.2.

For PCEF, the “one-hybrid fitness for binding NBS DNA” value is at most 0.2. The same measure for PQIS: at most 0.2; for NIFS: at most 0.2. The same measure for NWPM: at most 0.2. QHVW: the “one-hybrid fitness for binding NBS DNA” value is at most 0.2. The same measure for NGRT: at most 0.2; for SSRN: at most 0.2; for GTQF: at most 0.2.

Regarding RRIN, the “one-hybrid fitness for binding NBS DNA” value amounted to 0.206. Turning to RREN, the “one-hybrid fitness for binding NBS DNA” value is at most 0.2. As for RCRN, the “one-hybrid fitness for binding NBS DNA” value is 0.23. The same measure for RRIC: 0.399; for RRRN: 0.618.

For RRIH, the “one-hybrid fitness for binding NBS DNA” value is 0.338.

Consider RCES, for which the “one-hybrid fitness for binding NBS DNA” value worked out at 0.207. For RRES, the “one-hybrid fitness for binding NBS DNA” value came out at 0.578. As for RRPC, the “one-hybrid fitness for binding NBS DNA” value was 0.249. The same measure for RCIC: at most 0.2.

Regarding RRIS, the “one-hybrid fitness for binding NBS DNA” value was determined as 0.661.
